We go through 38 compounds from PubChem BioAssay (NCI).

Several values for one entry are separate records, joined by “and”; a condition that tells them apart may be missing. Identical values can stand only once. This is part of a sample that, as a whole, favours compounds with a hit. Of some 79,000 tested, about 15% had one in any assay. The source holds several records for some structures; these can differ, active in one and inactive in another. Activity calls are given as the source filed them. Cut-off read from the data, not from the text of the source: active = growth inhibition above about 70%; inactive = the rest.

One assay can be described thus: NCI Yeast Anticancer Drug Screen. Data for the rad50 strain (AID 155).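 Note: 0% = growth of vehicle-only cultures of the same strain.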 Particulars: S. cerevisiae rad50 strain growth inhibition; at 5.0 µM (retest, dose inferred, filed as 0.5); stronger effect = higher value. Put shortly: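 Readout: growth inhibition relative to vehicle-treated cultures. Compound exposure was carried out in a genetically defined yeast strain deficient in DNA damage repair.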
As to `COc1ccc2[nH]c3c(C)c4ccncc4c(C)c3c2c1`, the growth inhibition is 95% (active).

For `CC(=O)OC1OC(CI)C(OC(C)=O)C(OC(C)=O)C1OC(C)=O` (stereo unspecified), the growth inhibition was 1% (inactive).

For the compound `Cc1cc(NS(=O)(=O)c2ccc(N=Nc3cc(N=Nc4ccc(S(=O)(=O)Nc5cc(C)nc(C)n5)cc4)c4c(NC(=O)C(Cl)Cl)cccc4c3OC(=O)C(Cl)Cl)cc2)nc(C)n1` (tested in a mixture with another compound), the growth inhibition is 16% (inactive).

For the compound `Oc1cc2c(cc1C(c1ccc3c(c1)OCO3)N1CCN(C(c3ccc4c(c3)OCO4)c3cc4c(cc3O)OCO4)CC1)OCO2` (stereo unspecified), the growth inhibition is 2% (inactive).

`O=[N+]([O-])c1ccc(N/N=C/CC(O)(C(F)(F)F)C(F)(F)F)c([N+](=O)[O-])c1`: the growth inhibition was 0% (inactive).

Consider `CCCc1cc(=O)oc2c3c(c4c(c12)OC(C)(C)CC4)O[C@@H](C)[C@H](C)[C@H]3O`, for which the growth inhibition was 8% (inactive).

For the compound `O=Cc1cc(Br)ccc1O`, the growth inhibition was 21% (inactive) and 9% (inactive).

In the case of `Cc1n(-c2ccccc2)c2c([n+]1Cc1ccc([N+](=O)[O-])cc1)C(=O)c1ccccc1C2=O`, the growth inhibition is 1% (inactive).

Take `Nc1ncnc2c1ncn2CCCl`: the growth inhibition is 2% (inactive).

Turning to `CN(C)CCCN=c1c2ccccc2n(O)c2cccc([N+](=O)[O-])c12`, the growth inhibition is 6% (inactive).

`CCOc1ccc2ccccc2c1C(Cc1ccc(Cl)cc1)NCCO` (stereo unspecified): the growth inhibition is -1% (inactive).

For `COc1ccc(Oc2ccccc2N)cc1`, the growth inhibition was 0% (inactive).

Consider `O=C1C(Cl)=C(Cl)C(Cl)(Cl)C(Cl)=C1Cl`, for which the growth inhibition was 24% (inactive) and 61% (inactive).

For the compound `CCCCCCCCCCCC(=O)CN1CCOCC1`, the growth inhibition was 34% (inactive).

On to `CCC(C)(C)c1cc(O)c(C(C)(C)CC)cc1O`, for which the growth inhibition is 10% (inactive).

Turning to `CC[C@](O)(CC(=O)O[C@H]1C(=O)O[C@@H]2C[C@H]3C(C)=CC(=O)[C@@H](O)[C@]3(C)[C@H]3[C@@]4(O)OC[C@]32[C@@H]1[C@@H](C)[C@H]4O)C(C)C`, the growth inhibition is 44% (inactive).

For the compound `Nc1ccccc1Oc1ccc(Cl)cc1Cl`, the growth inhibition is 27% (inactive).

Take `O=C1Nc2ccccc2C1(O)C/C(=N/O)c1ccc2ccccc2c1` (stereo unspecified): the growth inhibition is 34% (inactive).

For the compound `NNC(=O)c1ccc(NC(=O)CSc2nc3ccccc3s2)cc1`, the growth inhibition was -4% (inactive).

With `C[C@H]1CC[C@H]([C@@H](C)[C@H]2[C@@H](O)C[C@H]3[C@@H]4CC[C@H]5C[C@@H](O)CC[C@]5(C)[C@H]4CC[C@]23C)NC1`, the growth inhibition was 32% (inactive) and 5% (inactive).

On to `CC(C)(c1ccc(O)cc1)c1ccc(O)cc1`, for which the growth inhibition was 5% (inactive).

As to `O=C1/C(=C/c2ccc(Cl)cc2)CNC/C1=C\c1ccc(Cl)cc1`, the growth inhibition is 83% (active) and 48% (inactive).

For `CCN(CC)c1ccc(/C=C/c2ccnc3ccccc23)cc1`, the growth inhibition is -11% (inactive) and 0% (inactive).

As for `Oc1ccc(/C=N/NC(=S)NN2CCOCC2)nc1`, the growth inhibition is 38% (inactive).

Consider `COc1ccc(-c2c(C#N)c(-c3ccc(C)cc3)n(NS(=O)(=O)c3ccccc3)c(=O)c2C#N)cc1`, for which the growth inhibition is 94% (active).

With `c1ccc(-c2[nH]c3ccccc3c2-c2ccccn2)cc1`, the growth inhibition was 3% (inactive).

With `Nc1cc2c(cc1Cl)[nH]c(=O)c1cc(Cl)ccc12`, the growth inhibition is 46% (inactive).

For the compound `C1=C(c2ccccc2)N(CCc2ccccc2)C(c2ccccc2)=CN1Cc1ccccc1`, the growth inhibition was -7% (inactive).

For `COC(=O)c1nnn(-c2ccc(S(N)(=O)=O)cc2)c1N`, the growth inhibition is -9% (inactive).

With `O=C1C(CN2CCOCC2)CCCC1CN1CCOCC1` (stereo unspecified), the growth inhibition was 0% (inactive).

With `c1ccc(-c2nc3ccccc3[nH]2)cc1`, the growth inhibition was 1% (inactive).

`O=Cc1cc([N+](=O)[O-])cc(CCl)c1O`: the growth inhibition was -119% (inactive).

Take `COC(=O)[C@]1(C)CCC[C@]2(C)c3ccc(C(C)C)cc3CC[C@@H]12`: the growth inhibition is 0% (inactive).

For `CCOC(=O)c1ccc(NCc2ccc3ccccc3n2)cc1`, the growth inhibition was -3% (inactive).

As to `CCCCCCCCCCCCCCCC(=O)NCC[N+](C)(C)C`, the growth inhibition was 33% (inactive).

For the compound `OC(c1nc2ccccc2[nH]1)C(O)C(O)C(O)c1nc2ccccc2[nH]1` (stereo unspecified), the growth inhibition is -2% (inactive).

On to `O=[N+]([O-])c1ccc(N/N=C(/C=N/Nc2ccc([N+](=O)[O-])cc2)C(O)C(O)C(O)CO)cc1` (stereo unspecified), for which the growth inhibition is 44% (inactive) and 67% (inactive).

As for `c1ccc2c(c1)CNc1ccccc1-2`, the growth inhibition was 4% (inactive).

Staying with this assay, now noted: S. cerevisiae rad50 strain growth inhibition; at 50.0 µM (retest, dose inferred, filed as 5.0); stronger effect = higher value.
For the compound `COc1ccc2[nH]c3c(C)c4ccncc4c(C)c3c2c1`, the growth inhibition was 99% (active).

For `CC(=O)OC1OC(CI)C(OC(C)=O)C(OC(C)=O)C1OC(C)=O` (stereo unspecified), the growth inhibition is 38% (inactive).

As for `Cc1cc(NS(=O)(=O)c2ccc(N=Nc3cc(N=Nc4ccc(S(=O)(=O)Nc5cc(C)nc(C)n5)cc4)c4c(NC(=O)C(Cl)Cl)cccc4c3OC(=O)C(Cl)Cl)cc2)nc(C)n1` (tested in a mixture with another compound), the growth inhibition is 76% (active).

With `Oc1cc2c(cc1C(c1ccc3c(c1)OCO3)N1CCN(C(c3ccc4c(c3)OCO4)c3cc4c(cc3O)OCO4)CC1)OCO2` (stereo unspecified), the growth inhibition is 98% (active).

For the compound `O=[N+]([O-])c1ccc(N/N=C/CC(O)(C(F)(F)F)C(F)(F)F)c([N+](=O)[O-])c1`, the growth inhibition is 98% (active).

For `CCCc1cc(=O)oc2c3c(c4c(c12)OC(C)(C)CC4)O[C@@H](C)[C@H](C)[C@H]3O`, the growth inhibition is 90% (active).

As for `O=Cc1cc(Br)ccc1O`, the growth inhibition was 97% (active) and 85% (active).

In the case of `Cc1n(-c2ccccc2)c2c([n+]1Cc1ccc([N+](=O)[O-])cc1)C(=O)c1ccccc1C2=O`, the growth inhibition is 97% (active).

For `Nc1ncnc2c1ncn2CCCl`, the growth inhibition was -4% (inactive).

For the compound `CN(C)CCCN=c1c2ccccc2n(O)c2cccc([N+](=O)[O-])c12`, the growth inhibition is 2% (inactive).

Consider `CCOc1ccc2ccccc2c1C(Cc1ccc(Cl)cc1)NCCO` (stereo unspecified), for which the growth inhibition is -1% (inactive).

Turning to `COc1ccc(Oc2ccccc2N)cc1`, the growth inhibition is 93% (active).

In the case of `O=C1C(Cl)=C(Cl)C(Cl)(Cl)C(Cl)=C1Cl`, the growth inhibition is 99% (active).

Regarding `CCCCCCCCCCCC(=O)CN1CCOCC1`, the growth inhibition was 99% (active).

With `CCC(C)(C)c1cc(O)c(C(C)(C)CC)cc1O`, the growth inhibition is 88% (active).

`CC[C@](O)(CC(=O)O[C@H]1C(=O)O[C@@H]2C[C@H]3C(C)=CC(=O)[C@@H](O)[C@]3(C)[C@H]3[C@@]4(O)OC[C@]32[C@@H]1[C@@H](C)[C@H]4O)C(C)C`: the growth inhibition was 97% (active).

With `Nc1ccccc1Oc1ccc(Cl)cc1Cl`, the growth inhibition is 48% (inactive).

`O=C1Nc2ccccc2C1(O)C/C(=N/O)c1ccc2ccccc2c1` (stereo unspecified): the growth inhibition was 36% (inactive).

Consider `NNC(=O)c1ccc(NC(=O)CSc2nc3ccccc3s2)cc1`, for which the growth inhibition is 35% (inactive).

On to `C[C@H]1CC[C@H]([C@@H](C)[C@H]2[C@@H](O)C[C@H]3[C@@H]4CC[C@H]5C[C@@H](O)CC[C@]5(C)[C@H]4CC[C@]23C)NC1`, for which the growth inhibition was 94% (active) and 96% (active).

For `CC(C)(c1ccc(O)cc1)c1ccc(O)cc1`, the growth inhibition was 59% (inactive) and 83% (active).

Take `O=C1/C(=C/c2ccc(Cl)cc2)CNC/C1=C\c1ccc(Cl)cc1`: the growth inhibition is 79% (active) and 71% (active).

Consider `CCN(CC)c1ccc(/C=C/c2ccnc3ccccc23)cc1`, for which the growth inhibition was 95% (active) and 98% (active).

Regarding `Oc1ccc(/C=N/NC(=S)NN2CCOCC2)nc1`, the growth inhibition is 96% (active).

In the case of `COc1ccc(-c2c(C#N)c(-c3ccc(C)cc3)n(NS(=O)(=O)c3ccccc3)c(=O)c2C#N)cc1`, the growth inhibition was 97% (active).

In the case of `c1ccc(-c2[nH]c3ccccc3c2-c2ccccn2)cc1`, the growth inhibition is 8% (inactive).

With `Nc1cc2c(cc1Cl)[nH]c(=O)c1cc(Cl)ccc12`, the growth inhibition is 65% (inactive).

`C1=C(c2ccccc2)N(CCc2ccccc2)C(c2ccccc2)=CN1Cc1ccccc1`: the growth inhibition is 95% (active).

As for `COC(=O)c1nnn(-c2ccc(S(N)(=O)=O)cc2)c1N`, the growth inhibition is -16% (inactive).

On to `O=C1C(CN2CCOCC2)CCCC1CN1CCOCC1` (stereo unspecified), for which the growth inhibition is 97% (active).

In the case of `c1ccc(-c2nc3ccccc3[nH]2)cc1`, the growth inhibition is 28% (inactive).

As to `O=Cc1cc([N+](=O)[O-])cc(CCl)c1O`, the growth inhibition was 26% (inactive).

With `COC(=O)[C@]1(C)CCC[C@]2(C)c3ccc(C(C)C)cc3CC[C@@H]12`, the growth inhibition is 40% (inactive).

`CCOC(=O)c1ccc(NCc2ccc3ccccc3n2)cc1`: the growth inhibition was 15% (inactive).

In the case of `CCCCCCCCCCCCCCCC(=O)NCC[N+](C)(C)C`, the growth inhibition is 99% (active).

Regarding `OC(c1nc2ccccc2[nH]1)C(O)C(O)C(O)c1nc2ccccc2[nH]1` (stereo unspecified), the growth inhibition was -28% (inactive).

For the compound `O=[N+]([O-])c1ccc(N/N=C(/C=N/Nc2ccc([N+](=O)[O-])cc2)C(O)C(O)C(O)CO)cc1` (stereo unspecified), the growth inhibition is 97% (active) and 96% (active).

Take `c1ccc2c(c1)CNc1ccccc1-2`: the growth inhibition is 58% (inactive).
